The values below come from PubChem BioAssay AID1508600 (Functional Genomics Laboratory (NCATS/FGL), 2020).

Screen size: about 53,000 sequences; about 3,700 (7%) were called active.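 How the source made its calls: active means gene knockdowns whose robust z-score for IL-1 alpha signal is at least 2 or at most -2, so actives lie on both sides; inactive means the rest.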 The sample as a whole holds a higher share of actives than the screen did.

The nature of this experiment: Components of the Cytosolic LPS Sensing Pathway: Gene Identification via Genome-wide siRNA Screen.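 Further: robust z of the log signal after scaling to non-targeting control siRNA wells of the plate.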 Particulars: RAW264.7 macrophages, IL-1a HTRF, actives lie on both sides, screened at 100 nM (by protocol), cells primed 5 h with Pam3CSK4 first. The gist of the method: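 IL-1a HTRF of supernatants after 24 hour LipidA transfection of Pam3CSK4-primed (5 hours) RAW264.7 cells, 48h post-siRNA transfection (100 nM). Scores: percent of plate negative-control median, then log-based robust z-score.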
With GGAAGACAAUAAGAAGUGGTT against Niban2, the z-score was -0.576 (inactive). The figure for GGAAACCCAGAGCAGCAGATT against Tdg is -1.01 (inactive); for GGUAUUAUGAGACAGGAAGTT against Pax5 it is -1.61 (inactive). With GAUUCUUACUUUGGUCUACTT against Olfr9, the z-score is 0.62 (inactive).

As to GUACGUCAAGAGCCUGCGUTT against Fam110a, the z-score was -2.65 (active). In the case of CCGAAAUUUUGAGUACUGUTT against Vmn1r67 it was 0.285 (inactive). Regarding GCAACAUUAGGAUUUAUAGTT against Gask1b, the z-score was 0.0376 (inactive).

In the case of GGACGAAGACACCAAAGUGTT against Camk2a, the z-score is -1.31 (inactive). The figure for CCAUAAACUAUGAGUUUUGTT against Elovl7 is 2.4 (active). In the case of GGAUUAUCCUGGCUUGUUGTT against Rdh12 it was -0.962 (inactive). In the case of GGAGGAUGAGGAUUUUGAUTT against Spsb3 it was 2.16 (active). Regarding CCUGAGACAUACUUAAUGUTT against Anapc10, the z-score was 0.747 (inactive). The figure for CGGUCCAGGAAGAAUGUUUTT against Bckdhb is -0.781 (inactive); for UUUAUACUUCCCUGAUUUUTT against Olfr943 it is -0.409 (inactive).

Regarding GGUGUCUUUGCUCAGCUCATT against Lrfn4, the z-score was -2.93 (active). For CCCUGUUGAUGAACAAAUCTT against Ddt, the z-score was -0.262 (inactive). The figure for GGACGAGGACCAGCUAGAATT against Txn2 is -2.07 (active); for GCAGUGUAAUGUGGCCUACTT against Rorc it is 0.682 (inactive). In the case of GGUAGCACUUACGUGAAAUTT against Mbd2 it was -0.655 (inactive). As to GGUUCACAAUGGAUUAUGATT against Lrrc25, the z-score is -1.68 (inactive). In the case of GCUGGAAACCCGUAUACUATT against Krt23, the z-score was 2.16 (active). In the case of CCACGCUACAUGCAAUGGCTT against Itpka it was 0.0149 (inactive). In the case of GGUCAUUGCAUCUGACAAGTT against Pcdha2 it was 0.109 (inactive); in that of GGAUGUUCUUGCUCAUGUGTT against Fam149b, 0.605 (inactive).

In the case of CCCAGAAGGACGGCACUAGTT against H2-DMb2, the z-score was 0.265 (inactive). In the case of GGAUAAACAGCUGAAGGUGTT against Ccs it was 0.762 (inactive); in that of “GGCUUUUCGUUGUAAAUCATT against 9930111J21Rik2”, 0.735 (inactive). Regarding GGUAGCUGUUUAGGACAAUTT against Arl6ip5, the z-score is 3.79 (active). The figure for CCCUUGAGUCAUUCUCUAATT against Gsto1 is 0.0391 (inactive). In the case of GGAAAUUUCAGUCGUAGUATT against Mgat4c it was 0.642 (inactive). As to GCGAGAUUCUUGCUUACUCTT against Slc66a2, the z-score is -0.472 (inactive). Regarding GCCAGGAUACUAAGUGUUUTT against Jpt2, the z-score was 1.05 (inactive). In the case of GGGAGUGCCUUUAAAACACTT against Satb1 it was 0.882 (inactive); in that of GGCCUAUAAUUUCUUUACGTT against Cc2d2a, -0.823 (inactive). For GCUCUACCCUGAAGAUAUATT against Immt, the z-score is 2.44 (active). In the case of CCAUCUGCAUCAAGAGAAATT against Kirrel2 it was 0.709 (inactive). The figure for GGAUGAACCAAACCAAUAATT against Mgat4d is 2.24 (active); for CCAUCUCAUUCCUUACCAGTT against Gm4736 it is -1.79 (inactive); for GCCUUACAAUUUGUUCUACTT against Dsc1 it is 1 (inactive). In the case of GCCUCUUAAUUUUAAGCUGTT against Gpr82 it was -0.505 (inactive); in that of GAGUGAUGCGCAUUUCGAGTT against Sf3b5, -2.53 (active); in that of GCUCUACCCAAUCAAGACCTT against Asb14, 0.31 (inactive).

Turning to CCAGAUCCUAAAGUCUUUATT against Trpd52l3, the z-score was 0.677 (inactive). As to GGAAAAAGCAAAUUGAGGATT against Uchl1, the z-score was -1.48 (inactive). In the case of GGAGACAGUGGUAUUUUGATT against Birc5, the z-score is 0.468 (inactive). In the case of GGUAAAUGUCUGCUCUGAGTT against Selenok it was -2.53 (active).

Regarding CGGUCAUGUCUACAUGUGCTT against Cfp, the z-score was -0.0864 (inactive). In the case of GGACGUAUAUCCUUUUAUGTT against Spaar it was -0.151 (inactive); in that of GGACAAAUCAGUUCUGCGUTT against Car13, 0.105 (inactive). For the sequence GGUCUUCAGAAUCCUCAAUTT against Ap1g2, the z-score was -0.4 (inactive). In the case of CGCGUUUCGUGUUUCAAAATT against Mus81 it was -0.464 (inactive); in that of CGUAUGAGUGCAAUACUAATT against Pcmtd1, 1.32 (inactive). The figure for GGGAGAACCAGCACAACAUTT against Cavin2 is -1.8 (inactive).

On to GGGAAUGGAAACGGCCAUGTT against Nmt1, for which the z-score is 2.02 (active). The figure for GGAUUACACACCUACGAUCTT against Taf10 is -1.63 (inactive); for GGCCAGUGUAUUUGACCUGTT against Slc22a18 it is -1.24 (inactive).

Turning to CCAGCUUUUGUUUGUUAGATT against Trappc11, the z-score is 0.56 (inactive). The figure for CCAGUUUCAGAUCAGAUUATT against Zfp747 is 0.729 (inactive). With CCAGACGCGUAACUGCUACTT against Cox6b2, the z-score is 3.26 (active). The figure for UCAUUAGUAUCCUCCGUAUTT against Olfr919 is 0.27 (inactive); for CCUAGACAUCAGUAAUGCGTT against Zbtb17 it is -0.43 (inactive). As for GCCAAUUGGUUCCCUGUAATT against 1700034E13Rik, the z-score was -3.04 (active). On to GGCGAAUGCGCUUCUGAUATT against BC053393, for which the z-score was 2.29 (active).

Take GGAGCUGAAGAUCAAGGAGTT against Pkn3: the z-score was -0.849 (inactive). The figure for GCCACUUGUGCUAAGCUGUTT against Ager is -0.768 (inactive). In the case of GCAAGUGUUAGAACACAAGTT against Cish it was 0.823 (inactive); in that of GGGACAGGUUGAGGUCUAUTT against Vmn1r233, 2.01 (active); in that of GGCUCUCAGUGCCAUCAUUTT against Stk40, -0.858 (inactive).

On to CCUGGAACUUGUUGGAAGCTT against Igsf3, for which the z-score is 0.799 (inactive). Consider GCAUCUUAACACAUGUAAATT against Zfp369, for which the z-score was -0.834 (inactive). The figure for CCUAACCAUCGACUUCUUCTT against Wfs1 is -0.189 (inactive). Turning to GGGCACAGACAUGUUUGAGTT against Padi3, the z-score is -1.35 (inactive). As to CGUGGAAAUGUCUUAAAUCTT against Folh1, the z-score is 0.412 (inactive).

Take GAAGGGACUUCAAAGUUGATT against Ndufb10: the z-score was 3.3 (active).

Consider GCAUGAAGAGGCAAAGGCUTT against Igfbp1, for which the z-score was -0.555 (inactive).

In the case of CAGCGAUCCAAGUACCUGGTT against Mbp, the z-score is 0.568 (inactive).

Take CCUAAUUUGAUCCUUCGAATT against Zfp672: the z-score is -0.947 (inactive).

For the sequence CCCACUAAAAUCCUAUCUCTT against Ggta1, the z-score was -2.57 (active). As for GGAGCGAUCUGAAAAUUUGTT against Rasip1, the z-score was -0.365 (inactive). For the sequence GCUGGAAUAUAGGAAUGUCTT against Pex11g, the z-score was -0.0512 (inactive). The figure for CGGCUCGUUGAAGAACAAATT against Afap1 is -1.32 (inactive); for CCCGUUCAAGCAAUUACAUTT against G2e3 it is -1.05 (inactive); for GCACCCUAAUGUGAUCGCATT against Cdk19 it is -1.34 (inactive). The figure for GGUUUGGAUGUGAAACAAGTT against Myot is -0.861 (inactive); for CCACAAAACUAAGACACCUTT against P2ry6 it is 0.587 (inactive); for GGUUCCCUUUUUCAUCUAATT against 4632433K11Rik it is 3.08 (active). The figure for GGUUCUCGGUAAAUCCUGCTT against Slc35b1 is -1.07 (inactive). For CCUCAUCCAACAUACCUAUTT against Olfr665, the z-score was -0.665 (inactive).

Regarding CCAAUCGUAAUGACAAUUCTT against Myo1d, the z-score was -0.857 (inactive). The figure for GGAACCCAUCUCUCAAGCATT against Atp5g1 is 0.563 (inactive). The figure for GGAAGAAGUAGCUAAAAACTT against Entpd4 is 0.488 (inactive). Take GCCACCCACCUAAAAUCAATT against Rcsd1: the z-score is -0.216 (inactive). With CCUUUGCCUAUGUUUACCATT against Ropn1l, the z-score is 0.851 (inactive). Take GGUGCAAUCAAAUGGAAUUTT against Nrf1: the z-score was 3.75 (active).

Turning to GGAAGUGAGAUGUCACUGATT against Ssc5d, the z-score is 0.841 (inactive). As for CGCGUGAUUGAUGUUUUACTT against Atxn10, the z-score was 0.793 (inactive). On to GGGUUGAAUAUGUAGCUUGTT against Dsg1a, for which the z-score is 0.697 (inactive). In the case of CCAGAGUACAGUGUAGUCATT against Hspb6, the z-score is 0.508 (inactive). The figure for GCUCUGAUAUUCUCAUCAATT against Olfr39 is 1.25 (inactive). The figure for UCACCAUCUUGAAGAUUCGTT against Olfr486 is -0.792 (inactive); for GCACUUCCCUCCCUAUGCATT against Cep20 it is -2.11 (active). For the sequence GGUGCAUGGAAAAAAAUUATT against Neil2, the z-score was -0.691 (inactive). Consider GGUUAAAUCGAUUUUGCAUTT against Acbd5, for which the z-score is -0.185 (inactive).

With GGGAAACAAAAAGCAGAUATT against Ccdc47, the z-score was 0.325 (inactive). Regarding GGAAUUUGAAUCACGUUUGTT against Hprt, the z-score was 1.72 (inactive). The figure for GGCGAGUUCAGGAGUUUACTT against Fmnl1 is 2.55 (active); for GGUGGAGAAAAAUGCAACATT against Clnk it is -0.429 (inactive); for CCUAAUAAGCCAUAUGCAUTT against Alkbh8 it is -0.449 (inactive).
